Growth data for 25 compounds are collected here from PubChem BioAssay (NCI).

The panel holds about 83,000 compounds, 20% with a hit somewhere; the sample as a whole holds those more often.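 In brief: 96-well plates, 48 h treatment, single concentration, percent growth endpoint.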 A number with no mark means an inactive call. Active and inactive are the calls of the source. Rule for the calls: active = growth percent below 10; inactive = the rest.

For this experiment, the system named is HL-60(TB) leukemia. The experiment in a line: NCI-60 one-dose screen, 48 h (100 = growth as untreated, 0 = no growth, -100 = all killed). Particulars: 10 µM unless noted.
On to `CNC(=O)c1cc(Oc2ccc3c(c2)sc2nc(-c4ccc(NC(=O)Nc5ccc(Cl)c(C(F)(F)F)c5)cc4)cn23)ccn1`, for which the growth was 32.2%.

With `CC(=O)NCc1cc(C)c(C)cc1C`, the growth is 99.2%.

For the compound `N#CC1=CC2CN(Cc3ccccc3)C1C1C(=O)N(c3ccccc3)C(=O)C21` (stereo not given), the growth was 76%.

For `CCOC(=O)C1C(=O)C=C(c2cc(OC)c(OC)c(OC)c2)CC1c1sc(N(C)Cc2ccccc2)nc1Cl` (stereo not given), the growth was 80.4%.

Regarding `O=C(CCc1nnc(Cn2ccnc2)o1)c1nc2ccccc2[nH]1`, the growth is 106%.

As to `Nc1ncnc2c1CN(Cc1ccccc1)CC2`, the growth was 105%.

In the case of `COc1cc(-c2cc3cc(O)ccc3oc2=O)cc(OC)c1OC`, the growth is 85%.

Take `CC1OC2CC(=O)OC2C2=C1C(=O)c1c(O)c3c(c(O)c1C2=O)C1CC(O)C3(O)C(C)O1` (stereo not given): the growth was -26.7% (active).

As for `O=C(Nc1cccc2[nH]c(C(F)(F)F)nc12)c1ccc(F)cc1`, the growth was 49.6%.

Turning to `CCN1C(=O)N(CC)C2Nn3c(s/c(=C4\C(=O)N(C5CCCC5)c5ccccc54)c3=O)=NC21` (stereo not given), the growth was 29.8%.

Regarding `CCN(c1ccc(C(=O)N2CCN(c3ccccc3)CC2)cc1)S(C)(=O)=O`, the growth is 99.4%.

On to `CC(=O)c1c(C)[nH]c(-c2nc3ccc(N4CCN(C)CC4)cc3[nH]2)c1-c1ccccc1`, for which the growth is 4.85% (active).

As to `COc1ccc(C(=O)c2cc3c(N)c(C(=O)Nc4cccc(Cl)c4)sc3nc2C)cc1`, the growth is -45.3% (active).

Consider `O=C1Nc2ccc(Cl)cc2/C1=C/c1ccc[nH]1`, for which the growth is 102%.

For `O=C(Nc1ccc(OS(=O)(=O)c2ccc(F)cc2)cc1)C12CC3CC(CC(C3)C1)C2`, the growth is 52.7%.

`COc1cc(NCCN(CC(C)C)CC(C)C)c2ncc(C)cc2c1`: the growth is 88.2%.

For `CC1(C)C(=O)/C(=C\c2cccnc2)C[C@]2(C)[C@H]3CC=C4[C@@H]5C[C@@](C)(C(=O)O)CC[C@]5(C)CC[C@@]4(C)[C@]3(C)CC[C@@H]12`, the growth is 104%.

With `COc1ccc2oc(-c3ccc(Cl)cc3)c(N3CCN(C)CC3)c2c1`, the growth is 28.2%.

Turning to `COc1cc(-c2cc3cnccc3c3nc(N)c4ccncc4c23)cc(OC)c1OC`, the growth was 40.4%.

In the case of `Cc1oc(-c2ccc(Cl)cc2Cl)cc1C(=O)Nc1nccs1`, the growth is 97.4%.

As for `N=C(N)c1ccc(S(N)(=O)=O)cc1`, the growth is 94.9%.

As to `CCN(CC)c1ccc(CNc2cc(C)nc3ccc(OC)cc23)cc1`, the growth was -56.3% (active).

Consider `Oc1ccc(Nc2ccc3ccccc3c2)cc1`, for which the growth was 54.9%.

Take `COc1ccc2cc(-c3ccc(C(=O)NN)c(C)n3)ccc2c1`: the growth was 104%.

On to `O=C(OCc1ccc2c(Cl)cc(Cl)c(O)c2n1)c1cc2ccccc2[nH]1`, for which the growth was -36.1% (active).
